Source: PubChem BioAssay
Only some compounds are listed: those with a hit (about 11% of all), similar ones and a draw of the others.
HPGD block: blocks human HPGD enzyme activity; P15428; purified HPGD, NADH fluorescence kinetic, PGE2 substrate; Potency, µM, without a hit: at the highest dose activity change, negative = inhibition, usual class: inhibitors; hit rate 4.3% among 150,000; active means well fitted inhibition curve with a large enough effect, not every such curve was filed as active; inconclusive means small, poorly fitted or top-dose-only effect, or another doubt; inactive means no such curve, though single readings can be large or run the other way; further: potency means the concentration at half of the fitted maximal effect; on the % scale 0 is the no-effect control and ±100 the full control effect
Target sequence (P15428 whole entry, looked up): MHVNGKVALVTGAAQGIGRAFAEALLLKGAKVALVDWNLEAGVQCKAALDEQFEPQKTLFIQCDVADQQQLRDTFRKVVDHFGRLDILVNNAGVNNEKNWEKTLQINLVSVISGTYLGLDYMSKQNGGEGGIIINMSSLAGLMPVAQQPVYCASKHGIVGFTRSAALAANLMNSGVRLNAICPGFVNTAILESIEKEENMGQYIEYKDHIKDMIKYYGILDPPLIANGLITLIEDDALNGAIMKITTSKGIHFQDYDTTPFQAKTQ
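NADH formation kinetics: reaction with 30 uM PGE2 and 1 mM NAD+ (final), 20 nM enzyme, Tris-HCl pH 8 with Tween 20, after 15 min compound preincubation at room temperature. Fluorescence change, last versus first of five reads.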
HttQ103 aggreg: inhibitors of mutant huntingtin aggregate formation in PC12 cells; PC12 HttQ103-GFP aggregates, Acumen cytometry, 40 h; Potency, µM (titrated, usually from 46.1 µM), inactives show at the highest dose activity change, negative = inhibition, actives largely listed as inhibitors; AID 1688; hit rate 1.1% among 220,000; further: potency means the concentration at half of the fitted maximal effect; on the % scale 0 is the no-effect control and ±100 the full control effect; nearly all actives have a fitted effect of over 60% in size
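Multiplexed with ATP-based cell death, this channel scores GFP aggregates in PC12 cells expressing inducible HTTex1-Q103-GFP. Induction used 100 nM tebufenozide; compounds were tested in concentration series.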
HTT ATP protect: Huntington cell model cytoprotection by ATP luminescence. AID 1471. hit rate 0.14% among 230,000. Potency, µM (top dose mostly 56.4 µM), without a hit: cytoprotection (ATP increase), usual class: activators. PC12 HTT-Q103 induced, cytoprotection, ATP luminescence, 40 h; further: potency means the concentration at half of the fitted maximal effect; % of control where 0% means no effect; nearly all actives have a fitted effect of over 45% in size
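ATP quantification (ATPlite) reports survival of PC12 cells in which tebufenozide, 100 nM final, switches on Htt exon 1 with 103 glutamines linked to GFP; compounds are titrated.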
ALDH1A1 inh: ALDH1A1 (human) enzyme inhibition; hit rate 7.3% among 220,000; P00352; Potency, µM (top dose mostly 75.3 µM), for the others: at the highest dose activity, negative = inhibition, usual class: inhibitors; Purified ALDH1A1, NADH fluorescence, propionaldehyde substrate; AID 1030; active means well fitted inhibition curve with a large enough effect, not every such curve was filed as active; inconclusive means small, poorly fitted or top-dose-only effect, or another doubt; inactive means no such curve, though single readings can be large or run the other way;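 further: potency means the concentration at half of the fitted maximal effect; plate controls were no enzyme wells and a reference inhibitor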
CBFb-RUNX1 inh: CBF-beta/RUNX1 interaction disruption; AID 1477; AlphaScreen CBFb-His/RUNX1-biotin binding, biochemical; Potency, µM (highest dose often 59.8 µM), for inactives: top-dose activity, negative = inhibition, actives largely listed as inhibitors; 230,000 tested, under 10 active; Q01196+Q13951; further: % of control where 0% means no effect
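AlphaScreen binding: CBFb-His and RUNX1-biotin (30 nM each) preincubated 20 min, compound added for 15 min, then nickel and streptavidin beads for 90 min, all at room temperature. Disruption of the interaction by any mechanism counts as activity.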
PNC assembly inh: blocks assembly of the perinucleolar compartment | PC3M PTB-GFP, PNC prevalence imaging, 16 h; stronger effect = lower value | activity change (PNC), negative = inhibition, % at 10 µM | hit rate 3.1% among 140,000 | AID 2417;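 active means readout at or below -70, meaning at least 70% loss of cells showing the perinucleolar compartment, a nuclear body marking cancer cells; inconclusive means readout between -30 and a set limit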;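 further: plate controls were DMSO wells for no effect and camptothecin positive control wells for full effect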
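PC3M cells stably expressing PTB-GFP, 750–1000 cells/well, treated 16 h at 37 °C with compound (23 nl of library stock), in duplicate. After paraformaldehyde fixation and Hoechst stain, imaged at 20x; PNC prevalence scored by image analysis.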
* = called active by the depositor; ? = inconclusive; . = no result given; [ ] = dose if it differs, or a comment. Unless noted, the call rests on the fitted dose curve; in most records, active means well fitted curve in the direction sought with a large enough effect; inconclusive means small, poorly fitted or top-dose-only effect, or another doubt; inactive means no such curve, though single readings can be large; an effect the other way counts as inactive or inconclusive.

SMILES | HPGD block | HttQ103 aggreg | HTT ATP protect | ALDH1A1 inh | CBFb-RUNX1 inh | PNC assembly inh
NC(=S)Nc1cccc2cnccc12 | -3% | 4% | -5%[10 µM] | 13% | 6% | 21
COC(=O)c1c(NC(=O)Cn2nc(C(F)F)cc2C(F)F)sc(C)c1C | 28µM* | -2% | -12% | 11µM* | 0% | ?
CC(Sc1ccccn1)C(=O)Nc1ccc(S(N)(=O)=O)cc1 (configuration not stated) | -20% | -4% | 22% | -1% | 1% | -108*
COCCNC(=O)C(c1ccc(F)cc1)N(CCOC)C(=O)CCC(=O)Nc1nccs1 (configuration not stated) | -1% | -11% | -21%[10 µM] | 7% | 0% | -108*
O=C(NC1CCCC1)C(c1ccccc1)N(Cc1ccc2c(c1)OCO2)C(=O)Cc1cccs1 (configuration not stated) | -6% | -23% | 4%[1.9 µM] | 1% | 6% | ?
FC(F)(F)C(F)(F)C(F)(F)C(F)(F)C(F)(F)C(F)(F)C(F)(F)C(F)(F)Br | . | 12% | -19% | . | . | .
Cc1[nH]n(-c2ccc(F)cc2)c(=O)c1/C=N/c1sc2c(c1C#N)CCCC2 | -17% | -7% | -17% | ? | -5% | 57
COc1cc(/C=C(\C#N)c2nc3ccccc3[nH]2)c([N+](=O)[O-])cc1OCc1ccccc1 | ? | -12% | -78% | 0.56µM* | -5% | -8
COc1ccc(NC(=O)N2CCC3(CC2)CCN(C(=O)c2cnccn2)CC3)cc1 | -5% | . | -36% | -12% | . | .
Cc1nc2ccccn2c1C(=O)N/N=C/c1cc(C)n(-c2ccc(Cl)cc2)c1C | ? | -5% | 33%[10 µM] | ? | -11% | -100*
O=C(NNc1nc2cc3c(cc2s1)OCO3)c1ccc(F)cc1 | 25µM* | 4% | . | ? | 1%[2.36 µM] | -119*
COc1cccc(Cn2c(=O)c(C)nc3cnc(N4CCN(C)CC4)nc32)c1 | . | . | -43% | ? | . | .
O=C(CCl)N1c2ccccc2OCC1c1ccccc1 (configuration not stated) | 32µM* | 2% | -6%[10 µM] | 0% | -3% | ?
CC(=O)N1C(=O)/C(=C2\SC(=S)N(c3c(C)n(C)n(-c4ccccc4)c3=O)C2=O)c2ccccc21 | -4% | -10% | 6%[10 µM] | 10µM* | 3% | -18
COc1cccc(-c2nccc(-n3ccnc3)n2)c1 | -16% | . | -33% | 4% | . | .
N#C/C(=N\Nc1ccccc1Cl)C(=O)c1ccccc1 | 28µM* | ? | -93% | -67% | -27% | 26
Cc1ccc(NC(=O)/C=C\C(=O)NCC(=O)O)cc1 | . | 9%[9.22 µM] | -25% | 28µM* | -2% | .
CCN(CC)C(CNS(=O)(=O)c1ccc(Cl)cc1)c1ccccc1 (configuration not stated) | . | -2% | . | ? | -6% | .
O=C(COc1ccc2ccccc2c1)Nc1cccc(C(=O)Nc2ccccc2C(=O)O)c1 | ? | -9% | 13%[10 µM] | 14µM* | -11% | 40
COc1ccc(CN(Cc2cc3ccc(C)cc3[nH]c2=O)Cc2nnnn2C2CCCC2)cc1 | ? | -4%[9.22 µM] | -24%[10 µM] | ? | 2% | ?
C=CCN1C(=O)C(CC(=O)Nc2ccccc2)SC1=Nc1c(C)n(C)n(-c2ccccc2)c1=O (configuration not stated) | -13% | 18% | -17% | 7% | 0% | 56
CCCCN(C(=O)Cc1cccs1)c1nnc(-c2cccnc2)s1 | -14% | -14% | 5%[10 µM] | 18µM* | -9% | -13
C[C@]12C[C@@](C)(C=C1/C=C/c1ccc(C(F)(F)F)cc1)C(=O)C[C@H]2c1ccc(C(F)(F)F)cc1 | -1% | . | 16% | -8% | ? | .
Cc1cc(C)n(-c2nc(Nc3ccccc3)nc(-n3nc(C)cc3C)n2)n1 | -8% | -2% | -10% | 9% | 6% | ?
